The source of these data is PubChem BioAssay AID932 (The Scripps Research Institute Molecular Screening Center, 2007).

Among all 200,000 compounds or so, about 5,100 (2.5%) were called active. What follows is part of a selection rich in actives, with near analogues and random picks from the rest. Values without a mark were called inactive.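 The calls were made as follows: active = activation above the screen-wide mean activation plus 3 SD (cut at about 130% in these data); inactive = the rest.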

This experiment in a line: potentiators of IFN-gamma driven STAT1 reporter – cell-based, HTS, luciferase reporter, primary screen (AID 932).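 Also: raw ratio to IFN-gamma control signal so 100% means no change and 0% no light.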 Particulars: NIH 3T3 STAT1-luciferase reporter, luminescence, at 5.5 µM, active compounds read high, 100% = IFN-gamma alone, no compound. Background: In a reporter assay the amount or activity of a reporter protein is the signal.
In the case of `Cc1ccc(OCc2nnc(SC3CCc4ccccc4C3=O)n2C)cc1` (stereo unspecified), the activation (% of control) was 105%.
The same measure for `O=C(CSc1ccccc1)Nc1ccc(NC(=O)c2ccco2)cc1`: 109%; for `COc1cc([C@H](Cc2ccccc2)NC(C)=O)oc(=O)c1`: 96.8%.
Take `Cc1ccccc1NC(=O)NC1(C(=O)N2CCCC2)CCCCC1`: the activation (% of control) is 99%.
The same measure for `CC(=O)COc1ccc2c(-c3ccccc3)cc(=O)oc2c1`: 109%; for `O=C(Nc1cccc(Cl)c1)OCc1ccccn1`: 130% (active).
The same measure for `Cc1ccc(C(=O)N/C(=C\c2cccs2)C(=O)NCCc2ccccn2)cc1C`: 103%.
Take `O=C(NCc1ccccc1)C1=C[C@@H](c2ccc(C(F)(F)F)cc2)C[C@@H](OCc2ccc(CO)cc2)O1`: the activation (% of control) was 106%.
Regarding `COc1ccc2c(c1)CCc1c(C(=O)N3CCc4ccccc4C3)noc1-2`, the activation (% of control) is 96.8%.
The same measure for `COc1ccc(/C=C/C(=O)Nc2cccnc2)cc1OC`: 112%; for `Cc1csc(NC(=O)CSc2ccc(-c3ccc(F)cc3)nn2)n1`: 112%; for `COc1cccc(NC(=O)CN(C)C(C)C(=O)Nc2ccc(C#N)cc2)c1` (stereo unspecified): 90.8%.
`COC1=CCC2([N+](=O)[O-])CN(CC(=O)O)CC1([N+](=O)[O-])C2` (stereo unspecified): the activation (% of control) is 106%.
For `Cc1cccc(N2CCN(S(=O)(=O)c3ccc4[nH]c(=O)c(=O)[nH]c4c3)CC2C)c1` (stereo unspecified), the activation (% of control) was 99.2%.
Regarding `Cc1[nH]n(-c2ccc(Cl)cc2)c(=O)c1/C=N/n1c(C)nc2ccccc2c1=O`, the activation (% of control) is 99.3%.
The same measure for `COc1ccc(-c2nn(-c3ccccc3)cc2/C=C\C(=O)Nc2ccc(C(=O)O)cc2)cc1`: 103%.
With `Cn1c(SCC(=O)NC2CCCCC2)nnc1-c1ccc(N)cc1`, the activation (% of control) is 101%.
The same measure for `Cc1ccc(N(C(=O)c2ccc(S(=O)(=O)N(C)C)cc2)C2C=CS(=O)(=O)C2)cc1` (stereo unspecified): 96.7%.
In the case of `CC(Oc1ccccc1F)C(=O)NN` (stereo unspecified), the activation (% of control) is 98%.
For `c1ccc(CN=C2Nc3ccccc3CS2)nc1`, the activation (% of control) was 135% (active).
As for `COc1cc(C)c(Cl)cc1S(=O)(=O)n1ccnc1`, the activation (% of control) was 92.5%.
As for `CSc1ccccc1NC(=O)CN(C)CC(=O)Nc1cccc(Br)c1`, the activation (% of control) was 89.3%.
For `O=C(Nc1ccc2oc(-c3ccccc3F)nc2c1)c1ccco1`, the activation (% of control) is 170% (active).
As to `CC(=O)NCC(=O)N(Cc1ccco1)C1(C(=O)NC2CCCC2)CCCCC1`, the activation (% of control) was 89.9%.
As for `CC(C)C(=O)Nc1cccc(C(=O)Nc2ccc3c(c2)OCO3)c1`, the activation (% of control) was 120%.
As for `CCCc1nc2ccccc2c(C(=O)OCC(=O)c2ccc3c(c2)NC(=O)CO3)c1CC`, the activation (% of control) is 100%.
For the compound `N/C(=N\OC(=O)N1c2ccccc2Sc2ccccc21)c1ccc(Br)cc1`, the activation (% of control) was 92.7%.
The same measure for `COc1ccc(N2CCN(C(=O)/C(C#N)=C/c3ccccc3)CC2)cc1`: 105%; for `Cc1ccc(C(=O)Nc2cccc3ncccc23)cc1[N+](=O)[O-]`: 106%; for `Cc1ccc(NC(=O)c2ccc(S(=O)(=O)NCC3CCCO3)cc2)cc1C` (stereo unspecified): 103%.
Take `COc1cc(NC(=O)c2cccs2)ccc1NC(=O)c1ccccc1Cl`: the activation (% of control) was 109%.
Consider `COCCCNC(=S)N(Cc1ccccc1)Cc1ccc(F)cc1`, for which the activation (% of control) was 90%.
Turning to `Cc1ccc(C(=O)CNc2ccc(F)cc2)cc1`, the activation (% of control) was 111%.
The same measure for `Cc1cccc(-n2cnc(C(=O)NNC(=S)Nc3ccccc3)c2)n1`: 92%; for `CC(Nc1nc(N2CCN(CCO)CC2)nc2ccccc12)c1ccccc1` (stereo unspecified): 106%; for `CCOC(=O)N1CCN(Cc2nc(Cc3cccc(C(F)(F)F)c3)no2)CC1`: 97.5%.
With `COc1ccc2nc(NC(=O)[C@@H]3CCCN3C(=O)c3cccs3)sc2c1`, the activation (% of control) was 103%.
On to `O=C(CSc1ccsc1[N+](=O)[O-])N1CCCCC1`, for which the activation (% of control) is 94.8%.
The same measure for `COc1ccccc1-c1cc(C(=O)NCCCn2ccnc2)no1`: 112%.
In the case of `Cc1cccc(S(=O)(=O)CC(=O)Nc2nc(-c3ccccc3)cs2)c1`, the activation (% of control) is 105%.
As to `COc1cccc2sc(Nc3nc(C)c(C(C)=O)s3)nc12`, the activation (% of control) is 112%.
`CCOC(=O)c1ccc2c(c1)nc(C)n2CC`: the activation (% of control) was 130% (active).
Regarding `COc1ccc(-c2cc(C(=O)NCCCn3ccnc3)no2)cc1`, the activation (% of control) was 110%.
Take `COc1ccccc1Nc1ncnc2c1oc1ccccc12`: the activation (% of control) is 137% (active).
With `Cc1ccc(C)n1NC(=O)c1ccc([N+](=O)[O-])cc1`, the activation (% of control) was 97.7%.
As for `Cc1cc(=O)oc(C)c1C(=O)N1CCCCC1`, the activation (% of control) is 104%.
`O=C(CSCc1ccccc1)N1CCc2ccccc21`: the activation (% of control) is 138% (active).
On to `COc1cc(/C=N/O)ccc1OCc1ccc([N+](=O)[O-])cc1`, for which the activation (% of control) is 206% (active).
Consider `Cc1nc(Cl)c2oc3ccccc3c2n1`, for which the activation (% of control) is 103%.
The same measure for `Cc1ccc(C(=O)COc2cccc(NC(=O)c3ccco3)c2)cc1`: 93.6%; for `Cc1cccc(CSc2ccc(-c3cccs3)nn2)c1`: 130% (active); for `COc1ccc(-c2csc(N3CCN(Cc4ccc5c(c4)OCO5)CC3)n2)cc1`: 101%.
`COc1cccc(NCCC(=O)c2cccc([N+](=O)[O-])c2)c1`: the activation (% of control) is 116%.
Regarding `O=C(/C=C/c1ccco1)Nc1ccc(Oc2ccccc2)cc1`, the activation (% of control) is 134% (active).
Consider `C/C(=N\Nc1ncc(Cl)cc1Cl)c1cccs1`, for which the activation (% of control) was 143% (active).
For `COc1ccc(CS(=O)/C(Cl)=C(/Cl)C(=O)Nc2ccc(OC)nc2)cc1` (stereo unspecified), the activation (% of control) is 279% (active).
